# Compounds with a hit are over-represented: about 3.4% of the library has one in this group of screens.
# FBW7 act – human FBW7 E3 ligase activation, primary screen. AlphaScreen FBW7–phospho-cyclin E peptide binding, activator screen. normalized activity (activation), % at 26.1 µM. AID 1259310. 650,000 compounds, 0.13% hits. Q969H0; in the data active means normalized activity above about 1.9%;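 further: purified mutant Fbw7 with reduced substrate affinity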
# MITF inh – inhibitors of human MITF; inhibition, % at 2.6 µM; 650,000 compounds, 0.91% hits; AlphaScreen MITF homodimerization, bead proximity signal; O75030; in the data active means inhibition above about 50%;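 further: 0% = vehicle wells with protein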
# Target sequence (O75030 whole entry, looked up): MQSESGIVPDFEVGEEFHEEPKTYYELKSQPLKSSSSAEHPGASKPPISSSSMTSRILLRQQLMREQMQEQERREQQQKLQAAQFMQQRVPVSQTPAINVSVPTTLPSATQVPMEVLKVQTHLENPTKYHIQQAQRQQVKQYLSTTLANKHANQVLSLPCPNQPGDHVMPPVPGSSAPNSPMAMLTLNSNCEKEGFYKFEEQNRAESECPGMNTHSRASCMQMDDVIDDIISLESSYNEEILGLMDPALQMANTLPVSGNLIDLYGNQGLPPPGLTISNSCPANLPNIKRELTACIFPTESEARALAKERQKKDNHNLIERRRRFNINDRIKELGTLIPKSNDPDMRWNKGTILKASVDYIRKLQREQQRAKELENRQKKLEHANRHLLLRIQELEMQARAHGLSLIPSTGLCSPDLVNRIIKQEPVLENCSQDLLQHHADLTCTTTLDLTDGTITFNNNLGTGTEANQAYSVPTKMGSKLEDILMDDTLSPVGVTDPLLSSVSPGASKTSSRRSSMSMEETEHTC
# GPR151 activ – activators of human GPR151; PathHunter beta-arrestin GPR151 cells, luminescence; activation, % at 11.2 µM; 650,000 compounds, 1% hits; AID 1508602; in the data active means activation above about 4.9%;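 further: 0% = median of compound wells and 100% = cells with positive control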
# TEAD-YAP block – TEAD-YAP interaction inhibition | HEK-TIYL cells, TEAD-Gal4/YAP UAS-luciferase luminescence | inhibition, % at 9.12 µM | 640,000 compounds, 1.4% hits | AID 1259422; in the data active means inhibition above about 32%;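 further: 0% = median of test compound wells and 100% = reference inhibitor wells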
# * = called active by the depositor; . = no result given; ! = a repeat was not active.
SMILES,FBW7 act,MITF inh,GPR151 activ,TEAD-YAP block
NS(=O)(=O)c1ccc(Nc2nccc(-c3cccc(Cl)c3Cl)n2)cc1,24*,14,1,-6
N#C/C(=C\c1ccc(OCC(=O)NCC2CCCO2)cc1)C(=O)NCCc1ccccc1 (configuration not stated),2.0*,8,0,0
O=C(NN=C1CCCCC1)c1n[nH]c2c1CCC2,0,18,-1,57*
CCOc1ccc(C(=O)n2nc(N)c3cc4cc(OC)ccc4nc32)cc1OCC,0,7,2,52*
C=CCOC(=O)c1[nH]c2c(c1C)C(=O)CC(c1ccc(OC)c(OC)c1)C2 (configuration not stated),0,17,0,3
COc1cccc(/C=C2\C(=O)ON=C2C)c1OCc1ccccc1Cl,0,74*,0,-17
O=[N+]([O-])c1cc(C2Nc3ccc4ccccc4c3C3C=CCC32)ccc1O (configuration not stated),0,25,-1,5
CCCCc1c(C)nc(N)nc1N1NC1=S,0,6,-1,12
Cc1ccccc1-c1nc(-c2ccc(Br)cc2)no1,0,0,1,-8
CCOc1cc(/C=C2\SC(=Nc3ccc(C(=O)O)cc3)N(C)C2=O)ccc1O,0,3,2,46*
O=C(NCCc1ccccc1)C1C2C3CCC(C3)C12 (configuration not stated),0,-5,-4,58*
CN(C)c1ccc(/C=C2\NC(=S)NC2=O)cc1[N+](=O)[O-],0,71*!,1,-16
COc1cccc(C2=CC(c3cc(OC)ccc3OC)n3ncnc3N2)c1 (configuration not stated),0,24,0,50*
COc1ccc(NC(=O)/C(C#N)=C\c2ccccc2O)cc1,0,19,-3,40*
O=C(CN(c1cc(C(F)(F)F)ccc1Cl)S(=O)(=O)c1ccccc1)NCc1ccccc1,0,3,0,-1
COc1ccc(CC(=O)Nc2nccs2)cc1OC,0,1,4,8
CCOC(=O)C1C(=O)CC(C)(O)C(C(=O)OCC)C1c1ccc(C)cc1 (configuration not stated),0,8,0,13
CC1=CC2=NC(=O)/C(=C\c3ccc(OCCOc4cccc(C)c4)cc3)C(=N)N2O1,2.2*,10,-1,-25
COC(=O)c1c(NC(=S)Nc2ccccc2)sc(Cc2ccccc2)c1C,0,6,1,-4
NCc1nn(CCc2ccccn2)c(=O)c2ccccc12,1,26,0,59*
COc1ccc2cc(-c3cc(C(=O)N4CCN(CCO)CC4)c4ccccc4n3)ccc2c1,0,-1,-1,70*
O=C(N/N=C/c1ccccc1O)c1ccccc1O,0,29,2,37*
Oc1ccc(CCNc2nc(Nc3cnccn3)nc3c2ncn3C2CCCCC2)cc1,0,-7,0,40*
Cn1nc(CC(=O)Nc2ccc3c(c2)OCCO3)c2ccccc2c1=O,0,-6,-1,50*
O=C(C1CCN(c2nnc(N3CCCC3=O)s2)CC1)N1CCN(c2ccccn2)CC1,0,2,1,9
SMILES,FBW7 act,MITF inh,GPR151 activ,TEAD-YAP block
CC(=O)c1ccc(N2CCN(C(=S)NCC3CCCO3)CC2)cc1 (configuration not stated),0,6,1,-2
Cc1nonc1C(=O)NCC1Cc2c(F)ccc(-c3ccc(C(=O)C4CC4)cc3)c2O1 (configuration not stated),0,-14,-1,63*
Cc1ccc2nc(-c3ccc([N+](=O)[O-])cc3)cn2c1,0,-4,-2,-34
CCS(=O)(=O)N1CCN(Cc2ccc(OC)c(OC)c2OC)CC1,0,47,0,14
COc1cc(C(=O)Nc2nc(-c3ccc(C)cc3C)cs2)cc(OC)c1OC,0,4,1,32*
O=C(N/N=C\c1c(O)ccc2ccccc12)c1ccccc1O,0,32,1,81*
O=C(Nc1ccc(F)c([N+](=O)[O-])c1)c1ccccc1Oc1ccccc1,0,-5,1,25
COc1ccccc1N=C/C(C(=O)C(F)(F)F)=C(\O)c1cccs1,1,13,-2,50*
c1ccc(-c2ccc(-c3nc(-c4ccccn4)no3)cc2)cc1,0,-2,-12,95*
O=C(OCCN1CCOCC1)c1ccc(O)c(O)c1,0,17,1,4
COc1oc(-c2ccccc2)cc1/C=N/NC(N)=O,0,11,0,2
CCCCC(=O)NC(c1cccc([N+](=O)[O-])c1)c1ccc2cccnc2c1O (configuration not stated),-1,55*,-2,88*
COCCn1c(C)cc(C(=O)COC(=O)c2ccccc2Br)c1C,0,7,-6,82*
Cc1ccc(-n2nc3cc(C)c(N)cc3n2)cc1,0,-11,-1,37*
OCCN1CCN(c2ncnc3ccc(Br)cc23)CC1,0,-18,0,39*
CC(=O)NCCC(=O)N1CCCC(CCC(=O)NCc2ccc(C)o2)C1 (configuration not stated),0,4,0,-7
O=C1NC(=S)NC(=O)C1=Cc1ccc(N2Cc3ccccc3C2)cc1,0,21,-1,9
COc1ccc(CCNC(=O)CNC(=O)c2nn(-c3ccc(OC)c(OC)c3)c(=O)c3ccccc23)cc1OC,0,1,0,40*
Cc1ccc(C)c(C(=O)COC(=O)c2cccc(NC(=O)Cc3ccccc3)c2)c1,0,1,0,42*
CCOc1ccc2nc(NC(=O)C(C)(C)C)sc2c1,0,8,0,63*
CCCNC(=O)c1ccc(N2CCC(Cc3ccccc3)CC2)c([N+](=O)[O-])c1,0,10,0,-7
COc1ccccc1N1CCN(C(=O)c2sc3ncnc(N4CCN(c5ccccn5)CC4)c3c2C)CC1,0,-5,-1,35*
O=C(CN1CCOCC1)NCC1COc2ccccc2O1 (configuration not stated),0,0,1,9
COc1ccc(-c2nc(SCC(=O)Nc3ccc4ccccc4c3)n[nH]2)cc1,0,-7,0,5
CCOC(=O)C1CCN(c2nc(-c3ccc(Br)cc3)nc3ccccc23)CC1,0,0,1,7
O=C(CSc1nnnn1-c1ccc(F)cc1F)Nc1ccc2c(c1)OCCO2,0,3,-1,38*
NC(=O)c1ccc(N2CCN(S(=O)(=O)c3ccccc3)CC2)c([N+](=O)[O-])c1,0,3,5,34*
